Measured values published in the supplement of paper PMC6555819.

Key:
Assay in all cases: PBM binding z-score (relative to random genomic background probes); higher = stronger binding; sequences stand for … in GC…GCGATTGACAGCGTAGAATGAAGG
[1] = tested on: RARb homodimer (NR concentration 270 nM)
Outline: (§1)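 The probes on custom Agilent 4×180K protein-binding microarrays were double-stranded, with 34-nt variable regions bearing direct-repeat seeds, single-nucleotide variants, half-site ablations and random human genomic background sequences. Incubation lasted 1 h with ligand-free nuclear receptor dimers in PBS pH 7.4, 2% milk, 0.02% Triton X-100, 1 mM DTT, 0.2 mg/mL BSA and 0.4 mg/ml salmon testes DNA. Antibodies against each partner (one per run) detected bound dimers, and fluorescence scans were regression-normalized. Binding z-scores take the random background probes as reference.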

[2] = tested on: RARg:RXRa (NR concentration 270 nM, RXRa partner concentration 90 nM)
Outline: as §1

[3] = tested on: RARg homodimer (NR concentration 270 nM)
Outline: as §1

[4] = tested on: RXRa DBDmut IVT, anti-RXR (DBD mutation: RXRa K156A/R161A, NR concentration 90 nM)
Outline: as §1

[5] = tested on: RXRa homodimer (NR concentration 180 nM)
Outline: as §1

[6] = tested on: THRa:RXRa (NR concentration 90 nM, RXRa partner concentration 90 nM)
Outline: as §1

[7] = tested on: THRa homodimer (NR concentration 90 nM)
Outline: as §1

[8] = tested on: VDR homodimer (NR concentration 270 nM)
Outline: as §1

Row | Sequence | PBM binding z-score [1] | PBM binding z-score [2] | PBM binding z-score [3] | PBM binding z-score [4] | PBM binding z-score [5] | PBM binding z-score [6] | PBM binding z-score [7] | PBM binding z-score [8]
1 | ATATGTAGGTTAGCTGGGGTCATTCGGACTAGGC | 3.59 | 4.28 | 2.86 | 2.17 | 5.36 | 5.12 | 3.5 | 5.38
2 | ATCTCTAGGTAAGACTCAGTTCAGAGAAGAACGC | 0.397 | 0.254 | 0.549 | 0.3 | -0.0317 | 0.761 | 0.645 | 1.12
3 | AATACAGGGTCACTAGGCCAGAGTTGGTACGAAT | 3.56 | 5.2 | 5.06 | 2.8 | 5.94 | 3.51 | 1.21 | 2.58
4 | ATCGAAAGGTCGAAGGTGAGGATACCCACCCGAA | 2.56 | 4.41 | 3.84 | 0.413 | 5.16 | 3.1 | 1.1 | 0.293
5 | TTACCAAGGCGAAGGTCGTTGATCCCTCTGTAGA | 0.804 | 0.317 | 0.0659 | 0.0625 | 1.13 | 1 | 0.0881 | 0.564
6 | TCTCCGAGGACACGAAAGGTCAGAGCTCGACATC | 4.77 | 4.91 | 5.54 | 1.34 | 4.12 | 4.36 | 2.74 | 1.31
7 | CCTAACAGGCCAGGGTCACTCAAGCATTTCGCTT | 2.8 | 3.17 | 2.48 | 0.743 | 3.37 | 3.01 | 1.15 | 1.44
8 | AGTCACAGTTCACTAGGTAACGTAAGATTCAGCT | 1.19 | 2.17 | 2.07 | 2.64 | 1.74 | 1.34 | 0.333 | 1.8
9 | AGGACGAGGGCAATGAGTTGATAGCACGGGTGGC | 1.44 | 1.21 | 1.88 | 2.22 | 0.924 | 1.08 | 0.181 | 3.41
10 | CCTACTGGGCCAAAAAGGTCCTTGATGCCGATAA | 0.795 | -0.28 | -0.148 | -0.722 | -0.259 | -0.265 | -0.242 | -0.393
11 | ACTAGTCGGTCAGCTGAGGTCACACACAATTCGG | 4.94 | 4.99 | 5.76 | 1.43 | 4.35 | 5.27 | 5.28 | 3.97
12 | CCTAGCAGGCCAGCGTCACTCAAGCATTTCGCTT | -0.555 | -0.553 | -0.578 | -0.0144 | -0.744 | -0.634 | -0.783 | -0.635
13 | ACTAGTTGGTCAGCTGCGGTCACACACAATTCGG | 2.82 | 1.23 | 1.87 | 0.356 | 0.636 | 2.65 | 0.969 | 0.532
14 | ATCCCTAGGTAACCAAGTTCAGTGAATGCCGAAC | 1.97 | 0.484 | 0.374 | 0.841 | 0.841 | 1.79 | 1.02 | 2.77
